Bioassay records from PubChem.
Hits are enriched below; roughly 2.9% of the tested compounds scored in any of these assays.
Mtb hypoxia inh – reduces hypoxia-regulated biosensor signal in M. tuberculosis; M. tuberculosis hypoxia-regulated fluorescent reporter, fluorescence; fluorescence inhibition, % (concentration not given with the values); actives 0.1% (n = 300,000); AID 1159583; in the data active = fluorescence inhibition mostly above about 23%, no sharp cut-off; inactive = mostly below about 17%
GDH-TPI counter-1 – counter-screen for M. tuberculosis FBA inhibitors: GDH-TPI coupled enzymes; GDH-TPI coupled enzyme counterscreen, NADH absorbance; inhibition, % at 4.8 µM; actives 1.2% (n = 360,000); AID 588335; in the data active = inhibition above about 30%
Mtb BioA inh – inhibitors of Mycobacterium tuberculosis BioA enzyme | purified M. tuberculosis BioA enzyme, plate reader | inhibition, % at 9.99 µM | AID 602481 | actives 0.096% (n = 360,000); in the data active = inhibition above about 40%
FadD28 binding – M. tuberculosis FadD28 bisubstrate binding inhibition | FadD28 bisubstrate probe binding, fluorescence polarization | inhibition, % at 12.5 µM | actives 0.22% (n = 360,000) | AID 588549; in the data active = inhibition above about 8.5%, passing the limit was not always enough
FBA Mtb inh – Mtb fructose-bisphosphate aldolase inhibition | inhibition, % at 1 µM | actives 2.3% (n = 360,000) | purified M. tuberculosis FBA, fluorescence read-out | P9WQA3
Target sequence (P9WQA3 whole entry, looked up): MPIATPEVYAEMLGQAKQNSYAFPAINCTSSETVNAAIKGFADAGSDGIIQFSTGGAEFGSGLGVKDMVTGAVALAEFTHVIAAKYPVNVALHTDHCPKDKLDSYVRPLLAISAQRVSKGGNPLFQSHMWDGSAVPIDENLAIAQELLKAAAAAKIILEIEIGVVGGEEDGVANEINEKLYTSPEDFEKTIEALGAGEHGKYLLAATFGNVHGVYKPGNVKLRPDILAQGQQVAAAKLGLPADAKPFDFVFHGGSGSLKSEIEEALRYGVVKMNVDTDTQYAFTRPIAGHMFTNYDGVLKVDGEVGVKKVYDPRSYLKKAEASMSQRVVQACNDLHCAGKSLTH
Mtb FBA confirm – confirmation of M. tuberculosis fructose-bisphosphate aldolase inhibitors; actives 78% (n = 5,600); inhibition, % at 1 µM; purified M. tuberculosis FBA, fluorescence read-out; shares compounds with FBA Mtb inh
GDH-TPI counter-2 – inhibits GDH-TPI coupling enzymes, flagging Mtb FBA hits. GDH-TPI coupled enzyme counterscreen, fluorescence. shares compounds with FBA Mtb inh. actives 81% (n = 5,600). AID 652141. inhibition, % at 1 µM; in the data active = inhibition above about 10%
Hits are given with their value; . = inactive; / = no result shown; + = active, no number. Cut-off read from the data, not from the text of the source, unless noted: active = inhibition above about 27%; inactive = the rest.

SMILES	Mtb hypoxia inh	GDH-TPI counter-1	Mtb BioA inh	FadD28 binding	FBA Mtb inh	Mtb FBA confirm	GDH-TPI counter-2
O=c1oc2cc(O)ccc2cc1-c1nc2c(s1)CCc1ccccc1-2	.	.	/	.	38	/	+
Fc1ccc(COc2ccc(C(=S)N3CCCC3)cc2)cc1	.	.	.	.	.	/	/
O=C(Nc1ccccc1F)c1coc(=O)c(Br)c1	.	.	/	.	107	/	+
Nc1nnc(-c2ccccc2Cl)s1	/	.	.	.	.	/	/
CCCCNC(=O)c1cc2c(=O)n3cccc(C)c3nc2s1	.	.	.	.	74	+	+
O=C(C[C@H]1C[C@@H]2c3cc(NC(=O)c4ccc5c(c4)OCO5)ccc3O[C@@H]2[C@H](CO)O1)NCC1CC1	/	/	.	/	/	/	/
C/C=C/c1cnc2c(c1)C(=O)N([C@H](C)CO)C[C@H](C)[C@H](CN(C)C(=O)c1cccnc1)O2	/	/	.	/	/	/	/
O=c1oc(Nc2cccc(F)c2)nc2ccccc12	.	.	.	.	36	96	79
O=C1CCCCC1=CNc1ccc(S(=O)(=O)Nc2ncccn2)cc1	.	/	/	/	/	/	/
COc1cccc(S(=O)(=O)Nc2ccc3c(c2)OC[C@@H](C)N(Cc2cc(F)ccc2F)C[C@@H](C)[C@H](OC)CN(C)C3=O)c1	/	/	.	/	/	/	/
O=C1C=CN(Cc2ccccc2)CC1	.	.	.	.	.	/	/
CCN(CC)CCCNc1nc(C)cc(COC)c1C#N	.	.	/	.	76	114	103
COCCOC(=O)N1C(=O)[C@@]2(c3ccccc31)[C@H](C(=O)N1CCc3cc(OC)c(OC)cc3C1)[C@H]1C(=O)O[C@H](c3ccccc3)[C@H](c3ccccc3)N1[C@@H]2c1ccc(O)cc1	/	/	.	/	/	/	/
Oc1oc(-c2ccccc2)nc1/C=N/c1ccccn1	/	.	.	.	.	/	/
O=C(OC1CCOC1=O)c1cc(-c2cccs2)nc2ccccc12 (stereo not given)	.	.	.	.	44	.	.
C=C(C)COc1ccc2c(C)c(CCC(=O)N3C[C@H]4C[C@@H](C3)c3cccc(=O)n3C4)c(=O)oc2c1	/	.	.	.	70.3	65.3	52.8
C[C@@H]1CN([C@H](C)CO)S(=O)(=O)c2ccc(C#CC3CC3)cc2O[C@H]1CN(C)Cc1ccccc1	/	/	.	/	/	/	/
Cc1cccc(CNC(=O)c2ccc3c(c2)N(C)CCS3)c1	.	.	.	.	56	34	38
O=C(O)c1ccccc1NC(c1ccccc1)c1ccc2cccnc2c1O (stereo not given)	/	.	/	.	38	+	+
O=S(=O)(c1cccs1)N1CCCCN2[C@@H](CO)[C@H](c3ccc(Br)cc3)[C@@H]2C1	/	/	.	/	/	/	/
COc1ccccc1-c1nnc(N)s1	.	.	/	.	46.1	85.8	75.7
CC(=O)C1=C(O)C(=O)N(CCCO)C1c1ccccc1 (stereo not given)	.	.	.	.	.	/	/
O=c1c2c(nc3cc(-c4ccccc4)[nH]n13)CCC2	/	.	.	.	43.9	111.4	98.0
CC1OC2(C)OC(=N)C1(C#N)C(C#N)(C#N)C2c1ccccc1 (stereo not given)	.	.	.	.	53	62	50
Cc1ccc(Cc2cnc(NC(=O)C3=NCCN3)s2)cc1	.	/	/	/	/	/	/
SMILES	Mtb hypoxia inh	GDH-TPI counter-1	Mtb BioA inh	FadD28 binding	FBA Mtb inh	Mtb FBA confirm	GDH-TPI counter-2
COc1ccc(-c2nnc(-c3cc(OC)c(OC)c(OC)c3)o2)cc1OC	.	.	.	.	89	40	28
CCOC(=O)c1cnn2c(N)c(C#N)cnc12	.	.	/	.	28.9	50.7	37.0
N#Cc1nc(-c2ccco2)oc1NCc1ccccc1Cl	.	.	.	.	35.4	88.7	79.2
CCn1ccnc1CN(C)Cc1cn[nH]c1-c1ccc(F)cc1F	.	.	.	.	90.5	.	.
NC(=O)CSc1oc(-c2ccc(F)cc2)nc1S(=O)(=O)c1ccccc1	.	.	.	.	62	158	89
C=CCc1c(C)nc(SC)nc1Nc1ccc(C(=O)O)cc1	.	.	.	.	.	/	/
CC(C)C#Cc1cnc2c(c1)C(=O)N([C@H](C)CO)C[C@H](C)[C@@H](CN(C)C(=O)c1ccccc1F)O2	/	/	.	/	/	/	/
CC1(C)Cc2c(c(-c3ccco3)nc3sc4c(NCCCO)ncnc4c23)CO1	.	48	.	.	37	43	24
COc1ccc(C=NNC(=O)c2ccco2)cc1OCc1ccccc1	.	/	/	/	/	/	/
COc1ccc(N2CCN(C(=O)c3ccc4[nH]c(C)c(C)c4c3)CC2)cc1	.	.	.	.	.	/	/
CC(C)(C)c1ccc(C(=O)NCc2cccnc2)cc1	.	.	/	.	.	/	/
Cc1ccc(C(=O)CC(c2cccs2)S(=O)(=O)c2ccc(C)cc2)cc1 (stereo not given)	/	.	/	.	102	61	29
CCCc1cc(=O)oc2cc(C)cc(OCC(=O)Nc3ccc(CN4CCOCC4)cc3)c12	.	.	.	.	43	.	.
COc1cc2nc(N3CCNCC3)nc(N)c2cc1OC	.	.	/	.	56	.	.
COc1ccc2nc3oc(C(=O)N4CCCCC4)cc3cc2c1	/	.	.	.	57	84	63
Cc1ccc(OCC(=O)NC2CC(C)(C)NC(C)(C)C2)cc1C	.	.	.	.	.	/	/
CC=Cc1ccc2n(c1=O)C[C@@H]1[C@@H](CO)[C@H](C(=O)NCc3ccccc3)N(C)[C@H]21 (mixture of isomers)	/	/	.	/	/	/	/
Cc1ccc2[nH]c3c(c2c1)CCC3=O	.	.	.	.	65.0	+	162.1
Cc1ccc(CNC(=O)CN(C(=O)C2(C)CC(=O)N=C3C=CC=CN32)c2ccc(F)cc2)cc1 (stereo not given)	.	.	.	.	69	.	.
ON=C1C2C3CC4C5C3C1C5C1(OCCO1)C42 (stereo not given)	.	/	/	/	/	/	/
O=C(NCc1ccco1)c1cc(-c2cccs2)nc2ccccc12	.	.	/	.	79	.	.
Cc1ccc(S(=O)(=O)Nc2ccccc2C(=O)Nc2ccc(S(=O)(=O)Nc3nccc(C)n3)cc2)cc1	.	.	/	.	66	35	20
CC(=NNS(=O)(=O)c1ccc(F)cc1)c1ccncc1	.	/	/	/	/	/	/
COc1ccc(-c2cc(C(=O)N3CCN(c4ccccc4)CC3)c3ccccc3n2)cc1	.	.	/	.	30	.	.
COc1ccc(NC(=O)N(C)C[C@@H]2Oc3ncc(C#CCN(C)C)cc3C(=O)N([C@@H](C)CO)C[C@@H]2C)cc1	/	/	.	/	/	/	/
